Compound activity as filed in PubChem.
HCT116 PTEN-null = growth suppressors of cells with PTEN tumor suppressor deletion | hit rate 1.2% among 140,000 | HCT116 PTEN-null viability, CellTiter-Glo, 60 h; stronger effect = lower value | viability, % at 10 µM;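 active = viability at or below a set limit, 4 SD under the median of all tested compounds, cut at about 3.7% in these data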;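 note: PTEN knockout HCT116 line with beta catenin targeted HCT116 as companion control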
Autophagy mod = alters autophagy in cells | MEF GFP-LC3 puncta imaging; test concentration mostly 10 µM | calls only at 10 µM (by protocol) | hit rate 0.98% among 190,000 | AID 463193;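 active = percentage of spot-positive cells more than 3 SD above its plate mean, without a fluorescence outlier flag or 80% toxicity; inconclusive = no clear call, values can overlap the other calls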;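 note: spot-positive cell cutoff set from DMSO-treated cells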
bCat KO growth = beta-catenin-lacking colon tumor cell growth suppression; HCT116 beta-catenin knockout viability, CellTiter-Glo, 60 h; stronger effect = lower value; viability, % at 10 µM; hit rate 1.5% among 140,000; AID 818;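 active = viability at or under a set limit, the compound median less 4 SD, cut at about 6% in these data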;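 note: 0% = Hyamine 1622 control at 20 µM and 100% = untreated cell control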
Lmaj promast = Leishmania major promastigote growth inhibition; hit rate 9% among 200,000; AID 1063; Leishmania major promastigotes, resazurin fluorescence viability; inhibition, % at 10 µM; in the data active = inhibition above about 50%;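 note: promastigotes grown with compound for 44 hours at 28 °C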
Insulin prom inh = TRM-6 insulin promoter activity inhibition; TRM-6 cells (human fetal islet line), insulin promoter-eGFP reporter, imaging; reporter expression induced with tamoxifen; inhibition, % at 2 µM; hit rate 0.9% among 130,000;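 active = inhibition above the mean plus 3 SD, with well images judged a real hit on visual review, cut at about 60% in these data, passing the limit was not always enough; inconclusive = inhibition over the cutoff but images rejected on review; inactive = inhibition not above the cutoff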
Insulin prom up = MIN6 insulin promoter up-regulation; MIN6 insulin promoter-GFP reporter, high-content imaging; stronger effect = higher value; z-score at 5 µM; hit rate 0.3% among 190,000;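 active = z-score above 3 at 5 µM with at least 500 cells counted in the well; inconclusive = wells under 500 cells, flagged as cytotoxic or low count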
Active calls of the source: *; i = inactive; ? = inconclusive; . = not tested or not shown; + = active, no number. Only some compounds are listed: those with a hit (about 9.6% of all), similar ones and a draw of the others.

SMILES	HCT116 PTEN-null	Autophagy mod	bCat KO growth	Lmaj promast	Insulin prom inh	Insulin prom up
CC(C1CC1)N(Cc1ccccc1)C(=S)Nc1cccc(C(F)(F)F)c1 (centres undefined)	71	i	74	88*	-28	0.12
COc1ccc(CSc2nc(C)[nH]c2[N+](=O)[O-])cc1[N+](=O)[O-]	.	.	.	.	.	-0.02
CCCC(NCC(O)COc1ccc(-c2ccccc2)cc1)c1ccccc1 (centres undefined)	.	i	.	82*	-117	-1.3
O=C(CSc1nncn1-c1ccccc1)NC1CCCc2ccccc21 (centres undefined)	94	i	93	-1	-29	0
COc1cc(C2C(C#N)=C(N)Oc3c2ccc2ccccc32)ccc1OCC(=O)Nc1ccc(C)cc1 (centres undefined)	32	i	31	69*	23	-0.87
CCOc1ccc(NC(=S)N2CCC(N(C)CCN3CCOCC3)CC2)cc1	95	i	102	45	-22	-0.48
CNc1cc(C)nc(N2CCOCC2)n1	.	.	.	.	.	-0.81
Cc1c(Cl)ccc2c(C(=O)NCCN3CCCCC3)cc(-c3ccccn3)nc12	.	i	.	79*	.	1.2
Cc1csc(N/N=C/c2ccccn2)n1	.	i	.	95*	50	-1.3
NS(=O)(=O)c1ccc(NC(=S)NC(=O)c2ccc(Br)o2)cc1	.	i	.	-8	.	1
Cn1nnnc1Sc1ccc([N+](=O)[O-])cc1Cl	.	i	.	13	-7	.
C=CCNC(=O)/C(C#N)=C\c1cc(Cl)c(OCC)c(OC)c1	25	i	27	85*	-26	-0.83
COc1ccccc1Oc1nc2c(c(=O)n(Cc3ccccc3F)c(=O)n2C)n1C	102	i	98	-3	-24	-1
Cn1cc(CN(CCCN2CCOCC2)C(=S)Nc2cccc(Cl)c2)c2ccccc21	16	i	20	80*	-79	-0.5
O=C(N/N=C/c1ccc(Br)o1)/C(=C/c1ccc([N+](=O)[O-])cc1)NC(=O)c1ccccc1	69	i	68	57*	.	0.41
COc1ccc(-c2csc(Cc3nnc4n3CCCCC4)n2)cc1OC	111	i	110	60*	-27	-0.08
O=S(=O)(c1cccc2cccnc12)N1CCN(c2ccccc2)CC1	98	i	95	8	-26	.
CN(C)CCCN(Cc1ccccc1)C(=S)Nc1ccc(SC(F)F)cc1	.	i	.	100*	.	-0.66
CSCCOC(=O)C1=C(C)Nc2ccc(C)cc2S1	99	+	94	-5	36	.
CC(NC(=O)/C(C#N)=C/c1ccc(Cl)c([N+](=O)[O-])c1)c1ccccc1 (centres undefined)	1.2*	i	1.6*	100*	.	-0.13
COCCCNCC1C(Oc2ccc(Cl)cc2)C(=O)N1c1ccccc1C (centres undefined)	77	i	83	84*	-26	-0.23
COc1ccc(NC(=O)N2CCN(c3nc(-c4cccc(OC)c4)cs3)CC2)cc1	51	i	53	79*	43	?
Cc1n[nH]c(C)c1N1C(=O)c2cccc3c(N4CCCCCC4)ccc(c23)C1=O	65	+	74	21	.	.
CCCNC(=S)NC1CC2CCC(C1)N2Cc1ccccc1 (centres undefined)	102	i	83	66*	-11	.
CCN(CC)C(=O)CSc1nc(N)c2c3c(sc2n1)CC(C)CC3 (centres undefined)	85	i	78	64*	-7	.
SMILES	HCT116 PTEN-null	Autophagy mod	bCat KO growth	Lmaj promast	Insulin prom inh	Insulin prom up
CS(=O)(=O)c1ccccc1-c1nc(-c2cccc(Cl)c2)no1	.	i	.	7	.	0.17
CCC(=O)N1CCN(c2ccc(NC(=O)COc3ccccc3Cl)cc2)CC1	40	i	27	3	43	-0.24
COc1ccc(N2CCN(C(=O)CSc3ccccc3N)CC2)cc1	82	i	83	63*	59	1.5
CC(C)CCOc1ccc(C2=NNC(=O)CC2)cc1	86	i	90	-4	-18	-0.79
COc1cccc(C(c2nnnn2Cc2ccccc2)N2CCN(C3CCCC3)CC2)c1OC (centres undefined)	72	+	67	98*	18	-1.6
CC(C)CNC(=O)NC(=O)COC(=O)COc1ccc(Cl)cc1Cl	.	.	.	.	.	-0.6
Cc1ccc(S(=O)(=O)NCC(=O)NCc2ccncc2)cc1	90	i	83	-5	62	.
CCCN1C(=O)/C(=C/c2ccncc2)SC1=S	89	i	84	-1	7	0.88
O=c1[nH]c(C2CC2)nc2sc3c(c12)CCCC3	.	i	.	11	.	-0.83
O=C(/C=C/c1ccc([N+](=O)[O-])s1)N1CCCCC1	.	i	.	98*	-328	0.12
CCCCCCSc1ncc(C#N)c(N)n1	95	i	94	3	17	0.45
Cc1ccc(N2C(=N)/C(=C3/Nc4ccccc4S3)C(c3ccccc3)C2=O)cc1 (centres undefined)	1.8*	+	2.8*	100*	.	-0.44
CCOC(=O)C1(CCOc2ccccc2)CCN(Cc2ccc(C)o2)CC1	.	i	.	74*	0	.
CCOc1ccc(Oc2c(/C=N/NC(N)=O)c(C)nn2-c2ccccc2)cc1	70	i	79	98*	.	-0.81
CS(=O)(=O)N(CC(=O)N1CCC(C(N)=O)CC1)c1cc(C(F)(F)F)ccc1Cl	.	i	.	-6	.	1.4
O=C(c1ccccc1Cl)N1CCNCC1	84	i	88	0	23	.
CCOP(=O)(c1ccccc1)c1nc(-c2ccc(F)cc2)oc1N1CCCCC1 (centres undefined)	70	i	78	34	.	0.4
CC1(C)C(=O)Nc2ccccc2N1C(=O)COC(=O)c1ccc(Cl)c(S(=O)(=O)NCc2ccccc2)c1	64	i	64	99*	-32	0.01
Cc1ccc2nc(N=C(N)N)nc(C)c2c1	.	i	.	26	.	-0.59
C/C(=N\NC(=O)c1ccccc1F)c1ccc2c(c1)Nc1ccccc1S2	76	i	78	41	.	-0.11
CC(C)CCN1CCN(Cc2nc(-c3ccc(F)cc3)cs2)CC1CCO (centres undefined)	.	i	.	82*	.	-1
COc1ccc(C2CC(c3ccccc3)=NN2C(=O)COC(=O)c2cccnc2)cc1 (centres undefined)	88	i	104	10	.	-0.58
O=C(COC(=O)c1cc2ccccc2cc1O)Nc1cccnc1Cl	96	i	86	63*	-4	0.51
Cc1ccc(N(C)C(=O)N2CCN(S(=O)(=O)c3ccc(C)c(C)c3)CC2)cc1	93	i	100	5	-8	.
CCC12CN(C(=O)c3ccc(C)cc3)CC(CC)(CN(C(=O)c3ccc(C)cc3)C1)C2=O	97	i	89	52*	-41	-0.5
O=C(c1ccco1)N1C(=O)c2cccc3cccc1c23	83	i	100	-4	.	.
COc1ccccc1Nc1nc(-c2sc(NC(=O)CC(C)C)nc2C)cs1	93	i	95	67*	-13	-1.9
COc1ccccc1OC(C)C(=O)Nc1nc(-c2ccc(S(=O)(=O)N3CCOCC3)cc2)cs1 (centres undefined)	83	i	88	29	14	-1.1
